Results reported in publication PMC12136788.
Changes are numbered by the printed parent chain. Whole data set: some 24,000 sequences, median “enrichment r” near 0.99, cut for the highest 2% near 3.7. Shown is part of a subset that was picked to be rich in the highest values.

T1: UNK ZnF1-3 (human, UniProt Q9C0B0 31-174)
T1 sequence: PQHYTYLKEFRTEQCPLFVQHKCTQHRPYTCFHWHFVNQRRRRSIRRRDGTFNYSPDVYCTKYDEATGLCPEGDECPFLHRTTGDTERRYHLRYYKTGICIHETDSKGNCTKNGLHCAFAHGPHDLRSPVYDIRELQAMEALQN

B1: chr17:24706804:24706805:+_ENSMUSG00000032855_ENSMUST00000035565|mus_hu|FALSE|FALSE (ssRNA)
RNA: GGGAGUUCUACAGUCCGACGAUCGCAGCCGGGCACGAAGGUGGCCACCAGGGCAGGGCAGACAUUCUCAAAGCGGGCGCUGACACUGCCCCCAGGCCAGCGAGCCGUGGCCGUGGCGUUGGCACCAGAGUCCACCUGGAGCACCAACAGAGGAUUGAGCAUCA
B2: chr7:17149110:17149111:-_ENSMUSG00000058230_ENSMUST00000075845|mus_hu|FALSE|FALSE (ssRNA)
RNA: GGGAGUUCUACAGUCCGACGAUCAAUAUCCAUGUAUACAGAUUCCUCCAGCCACUGGUAGAAAUCCUCAUUCAUAAUAAAACUACGGGCCUCUUCCCAAGGCUUUCCGGGAGUUAUGAAAGGAGAAGUCUCCAGGUUUUCUUUCAACAGAGGAUUGAGCAUCA
B3: chr12:8504966:8504967:-_ENSMUSG00000054364_ENSMUST00000067384|mus_hu|FALSE|FALSE (ssRNA)
RNA: GGGAGUUCUACAGUCCGACGAUCACAAGUGUGGUCAGAAUGCUACUGUCGUAUGCAAAUGACGAGUGCAUUAAGUGUCAAACAAUGAAACAAUUGUGCAAAGAAUAAAAAAACAAAUUUUAGCCUUUAAAUAAAUCAAAUAACCAACAGAGGAUUGAGCAUCA
B4: chr5:141234466:141234467:-_ENSMUSG00000000149_ENSMUST00000000153|mus_hu|FALSE|FALSE (ssRNA)
RNA: GGGAGUUCUACAGUCCGACGAUCUAAUAAAAAAGACAAUAAGGAUUAACAGUGAAAUUAAAAUUAAAAAAUACAAAAGCCUAAGGUUCUGGAGACAAAACUGACUAGAGUCUAUGUGUAGCCAAGUUGUGAAUGACAGUUUAGCAACAGAGGAUUGAGCAUCA
B5: chr5:141234466:141234467:-_ENSMUSG00000000149_ENSMUST00000000153|mus_hu|motif|central (ssRNA)
RNA: B4 RNA with U81G, A82G
B6: 83879064_83879184_615_CDS_ENSMUSG00000030016_ENSMUST00000032088|mouse|control|control (ssRNA)
RNA: GGGAGUUCUACAGUCCGACGAUCUGGAGUUAUAUGAGACUCAUCAUCCCACCGACUACCAUGAGGCUUCCCCUUCUUUUGUUGUGCUUCAGGAAAAUCCAAUUUUUCUUUGGUUAAUCUUGGAUCGGUUCGGUGUUGAGUUACCAACAGAGGAUUGAGCAUCA
B7: chrX:20248820:20248821:+_ENSMUSG00000001924_ENSMUST00000001989|mus_mus|mus_mus_mus_hu_True|58_98 (ssRNA)
RNA: GGGAGUUCUACAGUCCGACGAUCGGCGAAGUCCGUCAUCACAAAGUCAGGUUCUGCCAGUGAGGCCACCAAGGAUUUAAAACUAAUCUUCUUAGGUACUUUGACCUGACUGACGAUGCCUCCACGGAUGUAGUCGGAGAAGUUCAACAGAGGAUUGAGCAUCA
B8: chr17:35253193:35253194:-_ENSMUSG00000024387_ENSMUST00000025246|mus_mus|FALSE|FALSE (ssRNA)
RNA: GGGAGUUCUACAGUCCGACGAUCGGCCUUUUCUUCCUUUAUUUCAUAUUCCCACCACAGUAACAAUUCCUUUAAUUUAAACUAAAAACCAUAGACUUCCUGAAAGGGUGGCAGCAGAGGAAUGGUGGUGUCACAGACAGAGGGCAACAGAGGAUUGAGCAUCA
B9: chr16:45382771:45382772:-_ENSMUSG00000022661_ENSMUST00000163230|mus_mus|mus_mus_mus_hu_True|1_18 (ssRNA)
RNA: GGGAGUUCUACAGUCCGACGAUCCUGGGUCAUGUUAUAAGACAAAUGGACAGGGAGGGCAUGCUUCUCAAAAAAUGUGAGCUAUUGUCUAAGACUAACAAUAUUUAUCUAGCUAUAUAAAAAUAAGAAAUGAAUAAACAUUACCAACAGAGGAUUGAGCAUCA
B10: chr16:45382771:45382772:-_ENSMUSG00000022661_ENSMUST00000163230|mus_mus|mus_mus_mus_hu_True|18_48 (ssRNA)
RNA: B9 RNA with U87A, A137G, C138U, A139U, U140A, U141A, A142G, C143A
B11: chr16:45382771:45382772:-_ENSMUSG00000022661_ENSMUST00000163230|mus_mus|mus_mus_mus_hu_True|18_58 (ssRNA)
RNA: B9 RNA with G80A, U84C, G86C, A137G, C138U, A139U, U140A, U141A, A142G, C143A
B12: chr16:45382771:45382772:-_ENSMUSG00000022661_ENSMUST00000163230|mus_mus|mus_mus_mus_hu_True|18_98 (ssRNA)
RNA: GGGAGUUCUACAGUCCGACGAUCCUGGGUCAUGUUAUGGGCCCAAUGGACAGGGAGGGCAUGCUUCUCAAAAAAUGUGAGCUAUUGUCUAAGACUAACAAUAUUUAUCUAGCUAUAUAAAAAUAAGAAAUGAAUAAGUUAAGACAACAGAGGAUUGAGCAUCA
B13: chr16:45382771:45382772:-_ENSMUSG00000022661_ENSMUST00000163230|mus_mus|mus_mus_mus_hu_True|18_18 (ssRNA)
RNA: B12 RNA with G38A, G39A, C41A, C43A
B14: chr16:45382771:45382772:-_ENSMUSG00000022661_ENSMUST00000163230|mus_mus|mus_mus_mus_hu_True|1_48 (ssRNA)
RNA: B9 RNA with U87A, U117A, A121U, U123A, A124G, A125U, G126U

target: T1, UNK ZnF1-3; experiment: nsRBNS (natural sequence RNA bind-n-seq); RBNS binding buffer (assumed for nsRBNS): 25 mM Tris pH 7.5, 150 mM KCl, 3 mM MgCl2, 0.01% Triton X-100, 500 ug/ml BSA, 20 U/ml SUPERase-In, 4 C; UNK is unkempt and MSI1 is Musashi-1; names of the RNAs are library labels; protein concentration not given here; high values mean tight binding

Binder | binding signal [enrichment R]
B1 | 0.934
B2 | 0.85
B3 | 2.25
B4 | 9.17
B5 | 13.3
B6 | 0.468
B7 | 0.876
B8 | 1.66
B9 | 2.42
B10 | 5.66
B11 | 7.97
B12 | 5.27
B13 | 5.7
B14 | 3.57
